Assay outcomes (PubChem)
JMJD2A Tudor inh – blocks the human JMJD2A Tudor domain | O75164 | AlphaScreen JMJD2A-Tudor / H3K4me3 peptide binding | Potency, µM (doses to about 114 µM), usual class: inhibitors | hit rate 4.4% among 390,000 | AID 504339; note: nearly all actives have a fitted effect of over 50% in size
BAZ2B block – inhibitors of human BAZ2B bromodomain | Q9UIF8 | AlphaScreen BAZ2B-H3K14Ac peptide displacement | Potency, µM (titrated, usually from 114 µM), actives largely listed as inhibitors | hit rate 4.4% among 360,000 | AID 504333; note: nearly all actives have a fitted effect of over 60% in size
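BAZ2B (50 nM) with biotin-H3(5-23)K14Ac peptide (50 nM) in PBS pH 7.4, 0.01% Tween-20, preformed 30 min, then compound 30 min at room temperature; top concentration 110uM. AlphaScreen streptavidin donor/nickel chelate acceptor beads (10 ug/mL final), 20 min dark, signal read.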
G9a block – G9a (human) methyltransferase inhibition; hit rate 8.8% among 350,000; Potency, µM (series often up to 102 µM), usual class: inhibitors; Q96KQ7; G9a H3K9 monomethylation, AlphaScreen, 2 h; note: nearly all actives have a fitted effect of over 75% in size
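Using a bead-based AlphaScreen, monomethylated H3K9 product from 2 h room-temperature reactions (G9a 20 nM, peptide 500 nM, SAM 20 uM) was detected with 0.5 ug/mL rabbit anti-H3K9me1 antibody.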
GLS inh – inhibitors of human glutaminase (GLS); O94925; GLS enzymatic activity, qHTS titration; Potency, µM (titrated, usually from 45.5 µM), usual class: inhibitors; hit rate 0.21% among 410,000; AID 624170
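Enzyme dispensed in phosphate buffer (45 mM, pH 8.2, 0.02% Tween-20), compounds pinned in, then 1 mM L-glutamine solution and the glutamate oxidase–HRP–Amplex Red mix added; fluorescence read immediately and again after 30 min at room temperature.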
HP1b chromo inh – inhibitors of HP1-beta chromodomain binding to methylated histone tails | Potency, µM (doses to about 114 µM), usual class: inhibitors | AID 540317 | P83916 | hit rate 0.56% among 390,000 | AlphaScreen HP1-beta / biotin-H3K9me3 peptide binding; note: nearly all actives have a fitted effect of over 70% in size
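Compound inhibition of the preformed complex between 50 nM HP1-beta and 50 nM biotinylated H3K9me3 peptide was read by AlphaScreen. Buffer was PBS pH 7.4 with 0.01% Tween-20. Incubations ran 30 min at room temperature, with 10 ug/mL donor/acceptor beads.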
Hits are given with their value; - = inactive; ? = inconclusive; . = no result given; ! = repeats disagree; [ ] = another dose, or the depositor's remark. Rows were chosen to be rich in hits. Some 10% of all compounds tested hit in one or more screens of this group. Calls come from the whole dose curve; as a rule, active = well fitted curve in the direction sought with a large enough effect; inconclusive = small, poorly fitted or top-dose-only effect, or another doubt; inactive = no such curve, though single readings can be large; an effect the other way counts as inactive or inconclusive.

SMILES | JMJD2A Tudor inh | BAZ2B block | G9a block | GLS inh | HP1b chromo inh
COc1ccc(S(=O)(=O)Oc2ccccc2C(=S)N2CCOCC2)cc1 | . | - | 25µM | . | .
CC12CCC(O)CC1=CCC1C2CCC2(C)C3=NN=CC3CC12 (stereo not given) | - | . | . | - | -
S=C(NN=C1CCCCCC1)Nc1ccc(Cl)cc1 | 100µM | - | 28µM | - | -
Cn1c(=S)c2[nH]c(SCC3CCCO3)nc2n(C)c1=O (stereo not given) | 4.5µM | . | . | - | ?
C#CCOCCOCCOCCNc1nc(N2CCN(C(=O)[C@H](CCC(=O)O)n3cc(C(N)CC(C)C)nn3)CC2)nc(N2CCN(C(=O)[C@H](Cc3ccc(O)cc3)n3cc(C(N)[C@H](C)CC)nn3)CC2)n1 (stereo not given in full) | . | 31.6µM | - | . | .
Cc1nc(S(=O)(=O)c2ccc(Cl)cc2)c(N(C)C)o1 | - | - | ? | - | -
COc1cc(-c2ccc(N=Nc3ccc4c(S(=O)(=O)O)cc(S(=O)(=O)O)c(N)c4c3O)c(OC)c2)ccc1N=Nc1ccc2c(S(=O)(=O)O)cc(S(=O)(=O)O)c(N)c2c1O | . | . | 7.1µM | . | .
NC(Cc1cc(I)c(Oc2cc(I)c(O)c(I)c2)c(I)c1)C(=O)O (stereo not given) | . | . | -[2.33 µM] | . | .
CN(CC(=O)Nc1ccc(F)cc1[N+](=O)[O-])C1CCS(=O)(=O)C1 (stereo not given) | - | . | . | - | -
Cc1cccc(C)c1N1CCN(C(=O)Nc2ccc3c(c2)OCCO3)CC1 | 50.1µM | ? | - | - | -
CCN(CC)C(=O)Cn1cc(C(=O)C(=O)N2CCN(c3ccc([N+](=O)[O-])cc3)CC2)c2ccccc21 | - | - | - | - | -
O=C(C1=C(O)/C(=C/c2ccc(O)cc2)CCC1)C(F)(F)F | - | - | 10µM | - | -
COc1cc(/C=C2\C(=O)ON=C2c2ccccc2)cc(Cl)c1O | 22µM | 45µM | 35µM | ? | 45µM
O=C(N/N=C/c1cccnc1)c1ccc(NC(=O)c2ccc(Cl)cc2)cc1 | - | - | 45µM | - | -
Cc1ccc(S(=O)(=O)NC(=O)C2(C)CCN2C(=O)c2ccc(C(F)(F)F)nc2C)cc1 (stereo not given) | . | . | . | - | .
CC(=O)Nc1cccc(/C(C)=N/Nc2ccc(S(=O)(=O)Nc3ccccc3C(=O)O)cc2[N+](=O)[O-])c1 | 35.5µM | . | . | ? | ?
COc1ccc(NC(=O)C2CCN(S(=O)(=O)c3cccc4cccnc34)CC2)cc1 | - | - | ? | - | -
CC1=C(C(=O)OCc2ccc(C)cc2)C(c2ccc(O)c([N+](=O)[O-])c2)NC(=O)N1 (stereo not given) | - | - | - | - | -
CCCCN=C1NN=C(c2ccc3c(c2)OCCO3)CS1 | - | . | 44.7µM | - | -
O=C(CN1CCCCC1)Nc1ccc(S(=O)(=O)N2CCOCC2)cc1 | - | - | ? | - | -
O=C(CSc1nc(-c2ccccc2)[nH]c1-c1ccccc1)Nc1ccc2c(c1)OCO2 | ? | 56.2µM | 22.4µM | - | ?
Nc1ccccc1Nc1ccccc1 | 44.7µM | 44.7µM | . | - | ?
CCc1nnc(NC(=O)CN2C(=O)c3ccccc3S2(=O)=O)s1 | - | - | - | - | -
CCOC(=O)N1CCN(S(=O)(=O)N2CCCC(C(=O)NCc3ccccc3OCC)C2)CC1 (stereo not given) | . | . | . | - | .
N=C1/C(=C\c2coc3ccccc3c2=O)C(=O)N=C2SC(c3ccncc3)=NN12 | 56µM | ? | ? | ? | ?
SMILES | JMJD2A Tudor inh | BAZ2B block | G9a block | GLS inh | HP1b chromo inh
CC(C)CC(=O)Nc1nc2c(s1)CC(C(C)(C)C)CC2 (stereo not given) | - | - | - | - | -
Cc1ccc(Nc2nc(-c3ccc(C)cc3)c(CC(=O)O)s2)cc1 | ? | ? | 35µM | - | -
O=C(NCCn1ccc2ccccc21)c1ccc(Cl)cc1 | - | - | - | - | -
N#C/C(=C\c1ccc(O)cc1)c1nc2ccccc2o1 | - | - | ? | - | -
COC(=O)c1ccc(CC(=O)c2ccc(O)cc2O)o1 | - | 63.1µM | 22.4µM | - | -
CCOC1=C/C(=C/c2c(N)n3nc(CC(=O)N4CCCC4)sc3nc2=O)C=CC1=O | - | - | 79µM | - | -
CSc1ccccc1C(=O)N1CCN(c2ccc(F)cc2)CC1 | - | - | - | - | -
COc1cc(OC)c(OC)cc1CN1CCN(Cc2ccc(SC)cc2)CC1 | 20µM | 39.8µM | 3.16µM | - | ?
Clc1ccccc1OCCn1ccnc1 | 4.47µM | 79.4µM | 10µM | - | 44.7µM
